Compounds with a hit are over-represented: about 8.2% of the library has one in this group of screens.
KB-V1 cytotox: kills drug-selected multidrug resistant KB-V1 cells. AID 1347076. Potency, µM (highest dose often 46.1 µM), usual class: cytotoxic. KB-V1 MDR cells viability, CellTiter-Glo, 72 h. 400,000 compounds, 3.4% hits; also: % is scaled to controls: 0 for no effect and ±100 for the full control effect; nearly all actives have a fitted effect of over 60% in size
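Cells of the MDR subline KB-V1 are plated, dosed with compound at multiple concentrations, and incubated 72 h at 37 degrees C; CellTiter-Glo is then added and luminescence read after 10 min.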
ELG1 repair inh: ELG1-dependent DNA repair inhibition | HEK293T ELG1-luciferase reporter, luminescence, 16 h; DNA damage induced by 5-fluorouridine | Potency, µM (series often up to 46.1 µM), without a hit: at the top dose activity change, negative = inhibition, usual class: inhibitors | 330,000 compounds, 2.3% hits; also: % is scaled to controls: 0 for no effect and ±100 for the full control effect; nearly all actives have a fitted effect of over 55% in size
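Cells (2,000 per well) received 5-fluorouridine plus test compound or DMSO and were incubated 16 hr at 37 °C, 5% CO2. Luciferase activity was read by luminescence 30 min after ONE-Glo addition; signal suppression marked inhibition of damage-induced ELG1 function.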
SW480 rerep: induces DNA re-replication in SW480 colon adenocarcinoma cells | Potency, µM (series often up to 46.1 µM), for the others: at the top dose re-replication activation, most hits filed as activators | 340,000 compounds, 1.8% hits | SW480 DNA re-replication, Hoechst DNA content imaging, 48 h; also: % of control where 0% means no effect; nearly all actives have a fitted effect of over 55% in size
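Per well, 250 cells were exposed to pinned compound for 48 hr. Nuclear DNA was visualised with Hoechst (40 min, 37 C) and total object intensity recorded by fluorescence scanning.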
KB-3-1 tox: KB-3-1 parental cell cytotoxicity | KB-3-1 viability, CellTiter-Glo ATP luminescence, 72 h | Potency, µM (series often up to 46.1 µM), usual class: cytotoxic | 400,000 compounds, 1.4% hits; also: % is scaled to controls: 0 for no effect and ±100 for the full control effect; nearly all actives have a fitted effect of over 60% in size
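Using CellTiter-Glo luminescence, growth of non-resistant KB-3-1 adenocarcinoma cells is assessed 72 h after pin-tool compound addition at 37 °C. Normalized responses across the concentration series yield fitted curves.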
MCF10A rerep: inducers of DNA re-replication in MCF 10A breast cells. MCF 10A DNA re-replication, Hoechst nuclear intensity, 48 h. Potency, µM (series often up to 46.1 µM), inactives show top-dose activity, positive = re-replication, most hits filed as activators. 350,000 compounds, 2.9% hits. AID 624296; also: % of control where 0% means no effect; nearly all actives have a fitted effect of over 50% in size
The depositor's hits bear a star. Calls follow the shape of the dose curve; as a rule, active = well fitted curve in the direction sought with a large enough effect; inconclusive = small, poorly fitted or top-dose-only effect, or another doubt; inactive = no such curve, though single readings can be large; an effect the other way counts as inactive or inconclusive. Potency is read from the fitted curve at half-maximal effect.

`CC1(C)CC(=O)C(C(C2=C(O)CC(C)(C)CC2=O)c2ccc(Br)s2)C(=O)C1` (stereo unspecified) gave KB-V1 cytotox 20.6µM*, ELG1 repair inh 13.6%, SW480 rerep inconclusive, KB-3-1 tox inconclusive and MCF10A rerep 13µM*.
`c1ccc(N=c2nc(-c3ccccc3)n(-c3ccccc3)s2)cc1` gave KB-V1 cytotox 16.4µM* and KB-3-1 tox inconclusive.
Screening CCCn1c(SCC(=O)N2CCN(c3ccc(OC)cc3)CC2)nc2c1c(=O)n(C)c(=O)n2C returned KB-V1 cytotox inconclusive, ELG1 repair inh 20.6µM*, SW480 rerep -2.6%, KB-3-1 tox inactive and MCF10A rerep inconclusive.
`C=CCOc1ccc(C2NC(=S)NC3=C2CCc2ccccc23)cc1` (stereo unspecified) gave KB-V1 cytotox inactive, ELG1 repair inh 5.17µM*, SW480 rerep -4.6%, KB-3-1 tox inactive and MCF10A rerep inconclusive.
For Cc1cc(F)ccc1S(=O)(=O)Nc1ccccc1C(=O)Nc1ccccc1-c1nc2ccccc2[nH]1 the results were KB-V1 cytotox 18.4µM*, ELG1 repair inh inconclusive, SW480 rerep inconclusive, KB-3-1 tox inconclusive and MCF10A rerep 3.66µM*.
COc1ccc(Cc2c(C3CCCCC3)nc3ccc(Cl)cn23)c(C)c1 was read as KB-V1 cytotox inactive and KB-3-1 tox inactive.
`O=C(c1cccc(Cl)c1)N1CCN(c2ncnc3c2cnn3-c2ccccc2)CC1` gave KB-V1 cytotox inactive, ELG1 repair inh 11.6µM*, SW480 rerep -4.2%, KB-3-1 tox inactive and MCF10A rerep -0.3%.
Screening Cc1ccc(-c2nc3cnccn3c2Nc2ccccc2)o1 returned KB-V1 cytotox inconclusive, ELG1 repair inh 25.5%, SW480 rerep inconclusive, KB-3-1 tox inactive and MCF10A rerep 23.1µM*.
For Cc1ccc(Sc2ccc(NC(=O)CCN3C(=O)NC4(CCCC4)C3=O)cc2)c(C)c1 the results were KB-V1 cytotox inactive, ELG1 repair inh -17.7%, SW480 rerep -1.8%, KB-3-1 tox inactive and MCF10A rerep inconclusive.
COCCNC(=O)c1ccccc1NC(=O)CCSc1ccccc1 was read as KB-V1 cytotox inconclusive, ELG1 repair inh 18.1%, SW480 rerep 17.5%, KB-3-1 tox inactive and MCF10A rerep 1.3µM*.
For CCn1c(SCC(=O)N2CCC(C)CC2)nnc1-c1ccco1 the results were KB-V1 cytotox inactive, ELG1 repair inh -4.8%, SW480 rerep -5.5%, KB-3-1 tox inactive and MCF10A rerep -14.3%.
`CCn1c(=O)c(C(=O)Nc2ncccc2O)c(O)c2ccccc21` gave KB-V1 cytotox inactive, ELG1 repair inh inconclusive, SW480 rerep 5.4%, KB-3-1 tox inactive and MCF10A rerep inconclusive.
O=C(NC(=S)NCc1ccc(-c2nc3ccccc3s2)cc1)c1ccco1 was read as KB-V1 cytotox inconclusive, ELG1 repair inh inconclusive, KB-3-1 tox inactive and MCF10A rerep inconclusive.
O=C1C2C3C=CC(CNS(=O)(=O)c4ccccc4)(O3)C2C(=O)N1c1ccc(Cl)cc1 (stereo unspecified) was read as KB-V1 cytotox inconclusive, ELG1 repair inh 0.8%, SW480 rerep 11.6µM*, KB-3-1 tox inactive and MCF10A rerep inconclusive.
Screening O=C(OCc1cc(=O)n2nc(C3CC3)sc2n1)c1ccc(NC(=O)c2ccccc2Cl)cc1 returned KB-V1 cytotox inactive and KB-3-1 tox inconclusive.
For O=C(NCC1CCCC(CNC(=O)N2CCc3ccccc32)C1)N1CCc2ccccc21 (stereo unspecified) the results were KB-V1 cytotox 5.17µM*, ELG1 repair inh inconclusive, SW480 rerep inconclusive, KB-3-1 tox inactive and MCF10A rerep 22.6%.
Cc1ccc(-c2nc(C#N)c(NCCN3CCCCC3)o2)cc1 was read as KB-V1 cytotox 23.1µM*, ELG1 repair inh 23.6%, SW480 rerep 6.3%, KB-3-1 tox inactive and MCF10A rerep 1.7%.
`O=S(=O)(/N=S1\CC=CCN1S(=O)(=O)c1ccccc1)c1ccccc1` (stereo unspecified) gave KB-V1 cytotox inactive, SW480 rerep inconclusive, KB-3-1 tox inactive and MCF10A rerep 18.4µM*.
`CC(C)[C@H](NC(=O)c1ccccc1Cl)C(=O)OCC(=O)N1CCCCC1` gave ELG1 repair inh inconclusive, SW480 rerep 4.5% and MCF10A rerep -7.9%.
For Cc1ccc(S(=O)(=O)N2CCC(=O)N([C@H](COCc3ccc(Cl)c(Cl)c3)Cc3ccccc3)CC2)cc1 the results were KB-V1 cytotox inactive and KB-3-1 tox inconclusive.
`CC(=O)c1cccc(NC(=O)Nc2ccc3c(c2)N(C)C(=O)CS3)c1` gave KB-V1 cytotox inconclusive, ELG1 repair inh 13µM*, SW480 rerep -4.4%, KB-3-1 tox inactive and MCF10A rerep -4.0%.
COc1ccc2cc(CN(CC3CCCO3)S(=O)(=O)c3ccccc3)c(=O)[nH]c2c1 (stereo unspecified) was read as KB-V1 cytotox 20.6µM*, ELG1 repair inh 7.3%, SW480 rerep 3.2%, KB-3-1 tox inactive and MCF10A rerep 0.3%.
Screening CN(C)S(=O)(=O)c1ccc(NC(=O)c2cc(F)c(F)cc2Cl)cc1 returned KB-V1 cytotox 23.1µM*, ELG1 repair inh 16.4%, SW480 rerep -5.8%, KB-3-1 tox inactive and MCF10A rerep -7.3%.
`CN(Cc1ccccc1)Cc1nc2c(c(=O)n(C)c(=O)n2C)n1Cc1ccc(F)cc1` gave KB-V1 cytotox 9.2µM*, ELG1 repair inh 18.4µM*, SW480 rerep 4.4%, KB-3-1 tox inactive and MCF10A rerep 10.3%.
CC(=O)c1ccccc1NC(=O)CSCc1nc2sc(C)c(C)c2c(=O)[nH]1 was read as KB-V1 cytotox inconclusive, ELG1 repair inh 11.3%, SW480 rerep -5.0%, KB-3-1 tox inactive and MCF10A rerep 3.1%.
Cc1cccc(NC(=O)N(Cc2cc3cc(C)ccc3[nH]c2=O)CC2COCCO2)c1 (stereo unspecified) was read as KB-V1 cytotox inconclusive, ELG1 repair inh 11.6µM*, SW480 rerep 11.9%, KB-3-1 tox inactive and MCF10A rerep 4.7%.
For Cn1c(N)c(C(=O)COC(=O)c2ccc3c(c2)OCCO3)c(=O)n(C)c1=O the results were KB-V1 cytotox inactive, ELG1 repair inh 9.7%, SW480 rerep -10.1%, KB-3-1 tox inactive and MCF10A rerep 4.5%.
O=[N+]([O-])c1cccc(-c2nc(-c3cccs3)c(-c3cccs3)[nH]2)c1 was read as KB-V1 cytotox inactive, ELG1 repair inh inconclusive, SW480 rerep inconclusive, KB-3-1 tox inactive and MCF10A rerep -38.3%.
Cc1[nH]n(-c2ccccc2)c(=O)c1N=Nc1c(O)cc(S(=O)(=O)N(C)C)c2ccccc12 was read as KB-V1 cytotox inactive, ELG1 repair inh 4.11µM*, SW480 rerep 5.8µM*, KB-3-1 tox inconclusive and MCF10A rerep -37.6%.

Bioassay records (PubChem)
